Measured values: PubChem BioAssay (Tox21)
Values joined by “and” are separate entries in the source; they are usually repeats but may differ in a detail not shown here. Identical values can stand only once. Records with an inconclusive call do not appear. More than one record can exist for a structure, and the calls need not agree. Active and inactive are the calls of the source. Unless noted, calls come from the whole dose curve; as a rule, active = well fitted curve in the direction sought with a large enough effect in the repeat runs; inconclusive = weak or mixed curves; inactive = no such curve, though single readings can be large; an effect the other way counts as inactive or inconclusive.

Key:
[1] = A CellTox Green Cytotoxicity Assay to monitor cytotoxicity in HEK293 cells - 32 hour (AID 1224881); note: nearly all actives have a fitted effect of over 40% in size; note: potency is the fitted concentration of half-maximal effect
Method in brief: (§1)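 Seeding of HEK293 cells together with cytotoxicity dye preceded a 5 h incubation at 37 C/5% CO2. Test compounds in DMSO were then added and fluorescence monitored across 40 h.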

[2] = A CellTox Green Cytotoxicity Assay to monitor cytotoxicity in HepG2 cells - 0 hour (AID 1224882); note: nearly all actives have a fitted effect of over 35% in size; note: potency is the fitted concentration of half-maximal effect
Method in brief: (§2)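 Nonlytic assay: viable cells exclude the dye, so fluorescence scales with cell death. HepG2 at 600 cells/well, compounds added after 5 h, signal read across 40 h.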

[3] = A CellTox Green Cytotoxicity Assay to monitor cytotoxicity in HepG2 cells - 32 hour (AID 1224883); note: nearly all actives have a fitted effect of over 50% in size; note: potency is the fitted concentration of half-maximal effect
Method in brief: as §2

[4] = A CellTox Green Cytotoxicity Assay to monitor cytotoxicity in HEK293 cells - 8 hour (AID 1224884); note: nearly all actives have a fitted effect of over 35% in size
Method in brief: as §1

[5] = qHTS RealTime-Glo MT Cell Viability Assay in HepG2 cells - 16 hour (AID 1224885); note: nearly all actives have a fitted effect of over 50% in size; note: potency is the fitted concentration of half-maximal effect
Method in brief: (§3)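 Viability was tracked continuously by NanoLuc luminescence from prosubstrate reduced by living HepG2 cells, at successive time points over 40 h of compound exposure. Cells with reagent were preincubated 5 h at 37 °C before compound addition.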

[6] = qHTS RealTime-Glo MT Cell Viability Assay in HEK293 cells - 8 hour (AID 1224887); note: nearly all actives have a fitted effect of over 50% in size; note: potency is the fitted concentration of half-maximal effect
Method in brief: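 Tox21 screen in HEK293 using RealTime-Glo MT chemistry, with cells and reagent co-dispensed. Luminescence proportional to viable cell number was captured at intervals during 40 h compound exposure at 37 C.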

[7] = A CellTox Green Cytotoxicity Assay to monitor cytotoxicity in HEK293 cells - 16 hour (AID 1224888); note: nearly all actives have a fitted effect of over 35% in size
Method in brief: as §1

[8] = qHTS RealTime-Glo MT Cell Viability Assay in HepG2 cells - 0 hour (AID 1224889); note: nearly all actives have a fitted effect of over 50% in size
Method in brief: as §3

[9] = A CellTox Green Cytotoxicity Assay to monitor cytotoxicity in HepG2 cells - 8 hour (AID 1224890); note: nearly all actives have a fitted effect of over 45% in size; note: potency is the fitted concentration of half-maximal effect
Method in brief: as §2

[10] = qHTS assay to identify small molecule antagonists of the estrogen receptor alpha (ER-alpha) signaling pathway using the BG1 cell line in the presence of 0.1 nM 17-beta-estradiol - cell viability counter screen (AID 1259241); note: nearly all actives have a fitted effect of over 40% in size; note: potency is the fitted concentration of half-maximal effect
Method in brief: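 Measures cytotoxicity alongside the ER-alpha antagonist readout: VM7Luc4E2 cells, charcoal-stripped serum, 0.1 nM 17beta-estradiol final, 22 hr compound incubation at 37C, CellTiter-Fluor fluorescence.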

[11] = qHTS assay to identify small molecule antagonists of the androgen receptor (AR) signaling pathway using the MDA cell line in the presence of 0.5 nM R1881 - cell viability counter screen (AID 1259242); note: nearly all actives have a fitted effect of over 45% in size; note: potency is the fitted concentration of half-maximal effect
Method in brief: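 R1881 at 0.5 nM final stimulated MDA-kb2 cells during 16 hr compound treatment at 37C. Cytotoxicity read: CellTiter-Fluor fluorescence after 30 min.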

[12] = target: Estrogen receptor (Homo sapiens) (UniProt P03372); experiment: qHTS assay to identify small molecule antagonists of the estrogen receptor alpha (ER-alpha) signaling pathway using the BG1 cell line in the presence of 0.1 nM 17-beta-estradiol (AID 1259244); note: nearly all actives have a fitted effect of over 50% in size; note: potency is the fitted concentration of half-maximal effect
Method in brief: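 VM7Luc4E2; 4xERE-luciferase; 0.1 nM E2 final; 22 h co-incubation, 37C; ONE-Glo luminescence after 30 min at room temperature.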

[13] = qHTS assay to identify small molecule phospholipidosis (PLD) inducers (AID 1259344; active = well fitted curve in the direction sought with a large enough effect; an effect the other way counts as inactive or inconclusive)
Method in brief: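 Phospholipidosis is scored by imaging LipidTOX-stained pits in HepG2 cells exposed to compound for 24 h at 37 C; pit counts and integrated intensities per well and per cell serve as outputs.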

[14] = qHTS assay to identify small molecule HDAC inhibitors (AID 1259364); note: potency is the fitted concentration of half-maximal effect;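 note: wild-type HCT-116 cells with endogenous class I/II HDAC activity; nearly all actives have a fitted effect of over 45% in size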
Method in brief: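 Relative class I and II HDAC activity is taken from the luminogenic signal in HCT-116 cells, with compound exposure 2 hr and reagent development 30 min at room temperature.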

[15] = qHTS assay to identify small molecule HDAC inhibitors - cell viability counter screen (AID 1259365)
Method in brief: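 Following a 2hr exposure of overnight-plated wild-type HCT-116 cells to DMSO-delivered compounds, CellTiter-Glo was added and luminescence recorded after 30min at room temperature.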

[16] = qHTS assay to identify small molecule agonists of the sonic hedgehog signaling (Shh) pathway - cell viability counter screen (AID 1259366); note: nearly all actives have a fitted effect of over 50% in size; note: potency is the fitted concentration of half-maximal effect
Method in brief: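 After a 4hr attachment at 37C, NIH/3T3 cells bearing an integrated Gli1-driven luciferase reporter were dosed with compounds. Treatment lasted 24hr, with the final hour including CellTiter-Fluor for a fluorescence viability measurement.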

[17] = qHTS assay to identify small molecule antagonists of the sonic hedgehog signaling (Shh) pathway - cell viability counter screen (AID 1259367); note: nearly all actives have a fitted effect of over 55% in size; note: potency is the fitted concentration of half-maximal effect
Method in brief: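 Cells: 3T3 Gli1-Luc, 2,000/well, 4 hr pre-incubation. Compounds in DMSO, then conditioned medium. Incubation 24 hr, 37C, 5% CO2. CellTiter-Fluor at 23 hr, 1 hr, fluorescence.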

[18] = qHTS assay to identify small molecule agonists of the sonic hedgehog signaling (Shh) pathway (AID 1259368; calls by dose curve;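 note: NIH/3T3-derived 3T3Gli1-Luc cells carrying a stable Gli1-driven firefly luciferase reporter; series mostly up to about 92 µM; nearly all actives have a fitted effect of over 15% in size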)
Method in brief: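 Mouse fibroblast (NIH/3T3) reporter cells with stably integrated Gli1-Luc were treated 24 hr with compound; firefly luciferase luminescence served as the read-out.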

[19] = qHTS RealTime-Glo MT Cell Viability Assay in HEK293 cells - 24 hour (AID 1224886); note: nearly all actives have a fitted effect of over 50% in size; note: potency is the fitted concentration of half-maximal effect
Method in brief: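 Viability tracked continuously by luminescence as live cells reduce a prosubstrate for NanoLuc; HEK293 cells preincubated 5 h, compound-treated at 37 C, and read at 0, 8, 16, 24, 32 and 40 h.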
% is set by controls: 0 for no effect and ±100 for the full control effect.

Sequence of Estrogen receptor (Homo sapiens) (P03372 whole entry, looked up): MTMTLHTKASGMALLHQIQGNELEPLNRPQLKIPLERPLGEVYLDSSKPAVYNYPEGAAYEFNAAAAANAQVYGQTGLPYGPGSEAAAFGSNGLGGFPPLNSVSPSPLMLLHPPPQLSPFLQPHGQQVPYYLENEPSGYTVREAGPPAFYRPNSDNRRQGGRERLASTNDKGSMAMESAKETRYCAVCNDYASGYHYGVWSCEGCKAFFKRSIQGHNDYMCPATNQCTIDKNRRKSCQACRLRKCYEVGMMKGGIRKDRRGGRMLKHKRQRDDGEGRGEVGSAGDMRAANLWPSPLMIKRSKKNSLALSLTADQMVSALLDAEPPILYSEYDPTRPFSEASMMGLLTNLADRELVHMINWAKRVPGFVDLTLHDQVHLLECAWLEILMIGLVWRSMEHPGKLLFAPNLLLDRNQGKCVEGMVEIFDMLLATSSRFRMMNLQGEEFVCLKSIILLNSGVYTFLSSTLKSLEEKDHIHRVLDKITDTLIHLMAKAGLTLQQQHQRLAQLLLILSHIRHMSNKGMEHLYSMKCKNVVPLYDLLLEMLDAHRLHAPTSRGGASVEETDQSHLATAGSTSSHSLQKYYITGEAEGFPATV

O=C(COc1ccc(Cl)cc1)N1CCN(Cc2ccc3c(c2)OCO3)CC1
inactive: Potency [1] | Potency [2] | Potency [3] | Potency [4] | Potency [5] | Potency [7] | Potency [8] | Potency [9] | Potency [10] | Potency [11] | Potency [13] | Potency [14] | outcome [15] | Potency [16] | Potency [17] | Potency [18]
38.9 µM (active) and inactive: Potency [6]
active: Potency [12] 48.6 µM and 29.8 µM

COC(=O)C1=C(C)NC(C)=C(C(=O)OCCN(C)Cc2ccccc2)C1c1cccc([N+](=O)[O-])c1 (stereo not given)
inactive: Potency [1] | Potency [2] | Potency [4] | Potency [7] | Potency [9] | Potency [14] | outcome [15] | Potency [18]
active: Potency [5] 24.4 µM and 10.7 µM | Potency [19] 21.7 µM and 19 µM | Potency [6] 24.4 µM and 19 µM | Potency [10] 54.2 µM | Potency [12] 68.2 µM | Potency [16] 30.5 µM and 11.9 µM | Potency [17] 48.3 µM and 2.37 µM
60.8 µM (active) and inactive: Potency [11]
48.7 µM (active) and inactive: Potency [3]

O=C(c1ccc(OCCN2CCCCC2)cc1)c1c(-c2ccc(O)cc2)sc2cc(O)ccc12
inactive: Potency [2] | Potency [4] | Potency [5] | Potency [8] | Potency [9] | Potency [13] | Potency [14] | outcome [15] | Potency [18]
61.2 µM (active) and inactive: Potency [11]
active: Potency [3] 49 µM and 54.9 µM | Potency [19] 19.5 µM | Potency [6] 21.9 µM | Potency [16] 24.4 µM and 24.3 µM and 11.9 µM | Potency [17] 24.4 µM and 30.6 µM
54.9 µM (active) and inactive: Potency [1]

O=C(OCc1ccccc1)c1ccccc1O
active: Potency [14] 24.2 µM and 24.3 µM
inactive: Potency [1] | Potency [2] | Potency [3] | Potency [4] | Potency [5] | Potency [19] | Potency [6] | Potency [7] | Potency [9] | Potency [10] | Potency [11] | Potency [12] | outcome [15] | Potency [16] | Potency [17] | Potency [18]

COc1ccc(C(=O)CC(=O)c2ccc(C(C)(C)C)cc2)cc1
inactive: Potency [1] | Potency [4] | Potency [5] | Potency [7] | Potency [10] | Potency [11] | Potency [13] | Potency [14] | outcome [15] | Potency [16] | Potency [17] | Potency [18]
inactive and 75.6 nM (active): Potency [2] | Potency [9]
inactive and 67.4 nM (active): Potency [3]
29.6 µM (active) and inactive: Potency [19]

CCCCOCCOCCO
inactive: Potency [1] | Potency [2] | Potency [3] | Potency [4] | Potency [5] | Potency [19] | Potency [6] | Potency [7] | Potency [9] | Potency [10] | Potency [11] | Potency [12] | Potency [14] | outcome [15] | Potency [16] | Potency [17] | Potency [18]

O=C(Nc1ccc([N+](=O)[O-])cc1Cl)c1cc(Cl)ccc1O
active: Potency [1] 38.9 µM | Potency [3] 4.9 µM and 2.93 µM | Potency [19] 5.49 µM and 1.04 µM | Potency [11] 2.17 µM and 1.46 µM | Potency [12] 2.43 µM and 1.64 µM | Potency [14] 969 nM and 580 nM | Potency [16] 68.6 µM | Potency [17] 30.6 µM
inactive: Potency [2] | Potency [4] | Potency [5] | Potency [6] | Potency [7] | Potency [9] | Potency [13] | outcome [15] | viability change, negative = cytotoxic [16] -20.9% [at 19 µM] | viability change, negative = cytotoxic [17] -21.1% [at 19 µM] | Potency [18]
